Compound activity as filed in PubChem.
This is a sample that favours compounds with a hit; in the whole collection about 2.4% have one here.
STAT1 blocker: STAT1 signaling inhibitors, primary screen, cell-based, HTS, luciferase reporter. NIH 3T3 STAT1-luciferase reporter, IFN-gamma, luminescence. inhibition, % at 5.5 µM. actives 0.35% (n = 200,000). AID 920, 2007;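 active = inhibition above a set limit, the mean inhibition across all tested compounds plus 3 SD, cut at about 34% in these data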
HSP90 inh: HSP90 inhibitors, primary screen, cell lysate, luminescence. Rabbit reticulocyte lysate, luciferase refolding luminescence, 3 h. Heat shock protein HSP 90 (rabbit reticulocyte lysate; luciferase refolding). actives 0.91% (n = 290,000). inhibition, % at 5.6 µM;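 active = inhibition above the screen-wide mean plus 3 SD, computed separately per campaign, cut at about 16% in these data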;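 also: inhibitors lower the luminescence because luciferase stays unfolded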
PPC-1+TRAIL kill: compounds killing PPC-1 cancer cells with TRAIL present, primary screen, TRAIL potentiator project, ATPLite luminescence, uHTS. PPC-1 cells + TRAIL, ATPLite viability luminescence. cell killing (% activity), % at 4 µM or 5 µM. actives 0.41% (n = 220,000);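 active = cell killing above 50% in the first pass at 4 µM, then a duplicate retest at 5 µM averaging 50% or more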
HSF1 inh: HSF1 inhibitors in luciferase reporter cells, primary screen, cell-based, NIH3T3, luminescence; NIH3T3-HGL HSE-luciferase, MG132-induced, luminescence 8 h; active compounds read low; activity change, negative = inhibition, % at 7.5 µM (by protocol); actives 0.77% (n = 300,000);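 active = more than half of replicate wells show activity change below -50%, luminescence cut by over half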;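 also: luciferase reports HSF-1 transcriptional activity via heat shock element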
TRAIL sens C8: viability loss with TRAIL in NB7+C8 cells, primary screen, TRAIL sensitizer project, cell-based, ATPlite luminescence; inhibition (viability loss, TRAIL sensitization), % at 10 µM; actives 1% (n = 360,000);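 active = compounds causing at least 50% loss of cell viability in the single-dose screen, relative to plate controls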
STAT3 inh: IL-6 driven STAT3 reporter inhibitors, primary screen, U3A cells, luciferase, luminescence, MLSCN library. IL-6 STAT3-luciferase reporter; host cell line lacks STAT1. inhibition, % at 5.5 µM. actives 0.89% (n = 190,000). AID 862, 2007;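 active = inhibition above the mean inhibition across all screened compounds plus 3 SD, cut at about 44% in these data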
Numbers stand for hits; - = inactive; . = not tested or not shown.

SMILES	STAT1 blocker	HSP90 inh	PPC-1+TRAIL kill	HSF1 inh	TRAIL sens C8	STAT3 inh
Cn1cnc(S(=O)(=O)N2CCCCC2c2cc(C(=O)Nc3cccc(C#N)c3)no2)c1 (centres undefined)	.	.	.	.	-	.
CC(NS(=O)(=O)c1ccc(Br)cc1)C(=O)NCc1ccco1 (centres undefined)	-	-	-	-	-	-
Cc1ccc(C(c2sc3ncnn3c2O)N2CC(C)CC(C)C2)cc1 (centres undefined)	-	-	-	-58	-	-
COc1ccc(-c2ccc3sc4ccccc4c(=O)c3c2)cn1	.	.	.	-	66	.
CCOc1ccc(C(=O)Nc2cc(C)c3c(=O)oc4ccccc4c3n2)cc1	-	-	-	-	56	-
Cc1[nH]n(-c2ccccc2)c(=O)c1N=Nc1ccc2c(c1)OCCO2	-	-	-	.	-	-
CCS(=O)(=O)N1Cc2ccccc2CC1C(=O)Nc1nc2ccccc2s1 (centres undefined)	-	26	-	-61	-	-
O=C(CCl)N1c2ccccc2Oc2ccc3ccccc3c21	.	.	.	.	-	.
O=C(NC1CCCC1)C(c1ccc(F)cc1)N(Cc1ccc(Cl)cc1)C(=O)CCl (centres undefined)	-	-	-	-	-	-
CC1(C)N=C(N)N=C(N)N1c1ccc(OCC(=O)N2CCOCC2)c(Cl)c1	.	.	.	.	82.7	.
COC(=O)c1ccc(/C=C(\C#N)c2ccccn2)cc1	-	-	-	-	52	-
COc1ccc(-n2c(C)c(C)c3c(N)ncnc32)cc1	.	-	.	-57	-	.
Cc1ccc(NC(=S)NC(=O)C2CCC2)cc1C	.	-	.	-59	-	.
